Screening data as filed in PubChem BioAssay.
Only some compounds are listed: those with a hit (about 4% of all), similar ones and a draw of the others.
DENV2 CPE: inhibitors of DENV2 cytopathic effect, primary screen, cell-based, plate reader, single concentration. CPE inhibition, % at 9.99 µM. hit rate 1.7% among 350,000. DENV2-infected cells, cytopathic effect rescue. AID 651640, 2012; in the data active = CPE inhibition above about 20%, passing the limit was not always enough; inconclusive = no clear call, values can overlap the other calls; tested in BHK-21 cells;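 note: 0% = median of neutral control wells and 100% = median of positive control wells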
RAD52 inh: RAD52 DNA annealing inhibitors, primary screen, biochemical, FRET, single point, set 2; DNA repair protein RAD52 homolog (Homo sapiens), P43351; AID 651710, 2012; hit rate 0.46% among 360,000; recombinant RAD52 DNA annealing, FRET fluorescence; inhibition, % at 18.7 µM;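 active = every replicate showing at least 50% inhibition; inconclusive = mean inhibition at least 50% but not in every replicate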
FGF22 binding: binders of human FGF22 protein, primary screen, FGF22 synaptogenesis inhibitor project, biophysical, thermal shift, single point; Fibroblast growth factor 22 (Homo sapiens), Q9HCT0; recombinant FGF22 thermal shift, SYPRO orange fluorescence; percent of sucrose octasulfate shift, DMSO zero; activity (Tm shift, normalised), % at 9.99 µM; hit rate 1.5% among 340,000; AID 651658, 2012;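 active = mean Tm shift, scaled 0 neutral to 100 positive control, at about 1.3% or above, every replicate too, limit read from the data; inconclusive = no clear call, values can overlap the other calls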
ERAP1 inh: human ERAP1 aminopeptidase inhibitors, primary screen, biochemical, single point, plate reader; Endoplasmic reticulum aminopeptidase 1 (Homo sapiens), Q9NZ08; hit rate 0.15% among 340,000; inhibition, % at 10.7 µM; recombinant ERAP1, Leu-AMC fluorescence, 60 min;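 active = mean replicate inhibition of at least 30%, or all replicates individually reaching that 30% level; inactive = mean below 30% and not every replicate reaching it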;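 note: 0% = neutral control wells and 100% = L-leucinethiol positive control wells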
MLL AF4-AF9 inh: inhibitors of AF4 peptide binding to AF9, primary screen, biochemical, AlphaScreen, biotin-AF4 peptide, FLAG-AF9, single point; AID 651704, 2012; inhibition, % at 10 µM; hit rate 0.47% among 350,000;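 active = every replicate reaching a set inhibition limit, whatever the replicate mean, cut at about 25% in these data; inconclusive = mean inhibition reaches that limit but some replicates miss it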;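 note: 0% = plate neutral control median and 100% = total signal loss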
Target sequence (P42568 whole entry, looked up): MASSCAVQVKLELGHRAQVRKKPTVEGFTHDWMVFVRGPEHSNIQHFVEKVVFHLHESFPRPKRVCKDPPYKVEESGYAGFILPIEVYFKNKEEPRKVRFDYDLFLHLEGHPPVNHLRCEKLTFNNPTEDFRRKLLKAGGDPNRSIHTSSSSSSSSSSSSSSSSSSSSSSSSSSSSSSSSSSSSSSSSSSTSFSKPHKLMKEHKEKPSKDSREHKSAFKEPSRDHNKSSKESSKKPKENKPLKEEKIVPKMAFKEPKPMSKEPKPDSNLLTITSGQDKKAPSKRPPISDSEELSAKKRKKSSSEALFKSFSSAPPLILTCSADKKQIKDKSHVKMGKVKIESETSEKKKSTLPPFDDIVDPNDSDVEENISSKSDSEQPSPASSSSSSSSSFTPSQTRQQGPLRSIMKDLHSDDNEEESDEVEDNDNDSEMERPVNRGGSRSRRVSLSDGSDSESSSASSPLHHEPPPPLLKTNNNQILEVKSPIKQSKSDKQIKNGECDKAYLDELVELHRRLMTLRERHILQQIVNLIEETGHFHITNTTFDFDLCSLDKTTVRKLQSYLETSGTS
* hit, by the source's call; u = inconclusive; x = no result shown.

SMILES	DENV2 CPE	RAD52 inh	FGF22 binding	ERAP1 inh	MLL AF4-AF9 inh
C[n+]1ccccc1C1CCCC/C1=N\NC(N)=S (stereo not drawn)	-4	-4	43*	43*	-1
C[C@H](CO)N1C[C@H](C)[C@H](CN(C)C(=O)NC2CCCCC2)Oc2ccc(NC(=O)Cc3ccccc3)cc2CC1=O	-5	1	0	-7	-3
CN(c1ccccc1)S(=O)(=O)c1cccc(NC(=O)CSc2nccc(=O)[nH]2)c1	9	-42	43*	-1	-9
O=C(C[C@@H]1C[C@H]2c3cc(NC(=O)NC4CCCCC4)ccc3O[C@H]2[C@@H](CO)O1)NCc1ccncc1	-12	13	0	-3	-19
O=[N+]([O-])c1cc(C(F)(F)F)ccc1N1CCCC(O)C1 (stereo not drawn)	-1	-6	43*	-8	-1
C[C@H](CO)N1C[C@H](C)[C@H](CN(C)C(=O)Nc2ccc(C(F)(F)F)cc2)Oc2c(NC(=O)c3ccc(-c4nccs4)cc3)cccc2C1=O	7	14	0	-2	4
CCCNC(=O)N1CC2(CN(C(=O)C3CCC3)C2)c2c([nH]c3cc(OC)ccc23)[C@@H]1CO	17	x	x	x	-2
C[C@H]1CN([C@@H](C)CO)C(=O)c2cc(NC(=O)Cc3cn(C)c4ccccc34)ccc2O[C@H]1CN(C)S(=O)(=O)c1ccccc1	-10	-31	0	-1	1
CO[C@H]1CN(C)C(=O)c2ccc(NS(=O)(=O)c3ccccc3)cc2OC[C@@H](C)N(C)C[C@H]1C	2	13	0	-4	-2
C[C@@H]1CN([C@@H](C)CO)C(=O)CCCn2nncc2CO[C@H]1CN(C)S(=O)(=O)c1ccc(F)cc1	5	-9	0	-3	-2
COc1cnc(-c2cccc(C(F)(F)F)c2)nc1OC	-4	-12	43*	3	-1
O=[N+]([O-])c1ncccc1OCc1ccc(-c2ccccc2)cc1	-7	-37	0	0	1
CCOC(=O)C1CCN(CC(=O)N(CC(C)C)c2c(N)n(CC(C)C)c(=O)[nH]c2=O)CC1	-1	-6	44*	-3	-4
C[C@@H]1CN([C@H](C)CO)C(=O)c2cc(NC(=O)c3ccncc3)ccc2O[C@@H](C)CCCCO[C@H]1CN(C)Cc1ccc(C(F)(F)F)cc1	0	-26	0	0	4
C[C@H]1CCCCO[C@H](CN(C)S(=O)(=O)c2cccs2)[C@@H](C)CN([C@@H](C)CO)C(=O)c2cc(NS(=O)(=O)c3cn(C)cn3)ccc2O1	-4	59*	0	2	1
CCCC(=O)Nc1ccc2c(c1)C(=O)N(C)[C@@H]1CC[C@@H](CC(=O)Nc3ccccc3)O[C@@H]1CO2	2	-9	0	-1	0
O=[N+]([O-])c1cc([N+](=O)[O-])c(Oc2cc(F)cc(F)c2)cc1NN1CCCCC1	25*	-8	0	2	5
CCOC(=O)c1ccc(S(=O)(=O)N2CCN(C(=O)CSc3nc4ccccc4o3)CC2)cc1	29*	-2	0	0	-6
C/C=C/c1ccc([C@H]2[C@@H](CNS(C)(=O)=O)N(CC3CCCC3)[C@H]2CO)cc1	51*	-8	0	3	-9
O=C(NCCc1ccc(Cl)cc1Cl)c1ccc2nc[nH]c2c1	-2	-8	0	1	-8
Cc1ccc(NC(=O)c2ccccc2)cc1-n1cnnn1	4	-9	0	3	0
COc1cccc(NC(=O)N(C)C[C@@H]2Oc3ncc(C#Cc4ccncc4)cc3C(=O)N([C@@H](C)CO)C[C@@H]2C)c1	u	-9	0	-5	-2
CCc1ccc(S(=O)(=O)/N=C2\C=C(Nc3ccc(C(=O)O)cc3)C(=O)c3ccccc32)cc1	4	2	0	7	28*
C[C@@H]1CN([C@H](C)CO)C(=O)c2cc(C#CC3CC3)cnc2O[C@@H]1CN(C)C(=O)c1ccccc1	7	9	0	-3	0
COc1ccc(NC(=O)Nc2ccc3c(c2)C(=O)N([C@@H](C)CO)C[C@@H](C)[C@H](CN(C)C(=O)Nc2ccc(OC)cc2)O3)cc1	8	-1	0	0	0
SMILES	DENV2 CPE	RAD52 inh	FGF22 binding	ERAP1 inh	MLL AF4-AF9 inh
CCCNC(=O)N1CC2(CN(Cc3ccc(OC)cc3)C2)c2c(n(C)c3cc(OC)ccc23)[C@@H]1CO	-14	x	0	x	34*
Cc1oc(/N=C/c2ccccc2)c(C#N)c1C	22*	-108	x	2	3
COc1ccc(C(CNC(=O)c2cccc3cccnc23)N(C)C)cc1 (stereo not drawn)	46*	-4	0	4	0
O=C(c1cccnc1)N1CC2(C1)[C@H](c1ccccc1)[C@@H](CO)N2Cc1ccccc1	108*	-2	0	-2	4
Cc1noc(C)c1S(=O)(=O)Nc1ccc2c(c1)C(=O)N([C@H](C)CO)C[C@@H](C)[C@@H](CN(C)Cc1ccc(C(=O)O)cc1)OCCCC[C@H](C)O2	-2	19	1.3*	0	-10
CCC(=O)N1[C@H](CO)[C@H](c2ccc(C3=CCCCC3)cc2)[C@H]1CNC1CCCC1	-4	-53	x	-2	5
C[C@@H]1CN([C@@H](C)CO)C(=O)Cc2cc(NC(=O)Nc3ccc(F)cc3)ccc2O[C@@H]1CN(C)C(=O)Nc1cccc2ccccc12	41*	16	1	3	-1
Cc1ccccc1NC(=S)Nn1cnnc1	-4	-10	0	5	-3
COc1ccc2c3c([nH]c2c1)[C@H](CO)N(C(=O)C1CCCCC1)CC31CCN(S(C)(=O)=O)CC1	12	-11	0	2	1
C[C@H]1CN([C@@H](C)CO)C(=O)CCCn2nncc2CO[C@@H]1CN(C)Cc1ccccc1C(=O)O	4	-4	1	-7	-16
COc1ccc(CN(C)C[C@@H]2Oc3ccc(NS(C)(=O)=O)cc3C(=O)N([C@@H](C)CO)C[C@H]2C)cc1	10	4	0	1	-2
C[C@@H]1CN([C@@H](C)CO)C(=O)c2cc(NC(=O)CCCCCC(=O)Nc3ccccc3N)ccc2O[C@H]1CN(C)Cc1ccncc1	41*	5	0	1	-3
C[C@H](CO)N1C[C@H](C)[C@@H](CN(C)C(=O)Nc2ccc(C(F)(F)F)cc2)OCCCC[C@H](C)Oc2ccc(NS(=O)(=O)c3cccs3)cc2C1=O	94*	-32	0	-3	-1
COc1ccc(-c2csc(=NCCO)n2-c2ccccc2)cc1	-3	-17	0	2	33*
O=[N+]([O-])c1cccc(C2Nc3cccc4cccc(c34)N2)c1	-13	-4	0	1	-39
COc1ccc(NC(=O)N(C)C[C@@H]2OCCCC[C@@H](C)Oc3ccc(NS(=O)(=O)c4ccccc4)cc3C(=O)N([C@H](C)CO)C[C@@H]2C)cc1	-2	85*	0	-6	-1
Cc1nc([N+](=O)[O-])c(SCC(O)CCl)n1Cc1ccc(Cl)cc1 (stereo not drawn)	-10	5	43*	2	-16
Cc1cccc(C2c3[nH]c4ccccc4c3CCN2Cc2cccn2-c2ncccn2)c1 (stereo not drawn)	-5	11	0	-3	31*
NC(=O)CC(NC(=O)c1cccc(Br)c1)c1ccc(NCCN2CCOCC2)c([N+](=O)[O-])c1 (stereo not drawn)	29*	0	0	-3	2
